MARV entry inh = qHTS for Inhibitors of binding or entry into cells for Marburg Virus | AID 720532, 2013 | Potency, µM (series often up to 49.2 µM), most hits filed as inhibitors | actives 6.5% (n = 18,000) | Marburg virus pseudotype entry/binding inhibition, cell-based
Lassa entry = qHTS for Inhibitors of binding or entry into cells for Lassa Virus. actives 4.1% (n = 18,000). AID 720533, 2013. Lassa virus pseudotyped entry inhibition, cell-based qHTS. Potency, µM (top dose mostly 49.2 µM), usual class: inhibitors
A number is an active result; ! = not active in a repeat; [ ] = dose if it differs, or a comment. Shown are actives, neighbours in structure and some others; about 8% of the full set was active somewhere. The call rests on the fitted dose curve; tested in HEK293 cells.

What do the screens show for `CCCC1COC(Cn2cncn2)(c2ccc(Cl)cc2Cl)O1` (stereo unspecified)?
MARV entry inh: 11.2µM; Lassa entry: 12.6µM

How did O=C1c2ccccc2C(=O)C1c1ccc(F)cc1 do in these assays?
MARV entry inh: inactive; Lassa entry: inactive

How did C=C1C[C@H]2[C@@H]3C=C(C)C4=CC(=O)CC[C@]4(C)[C@H]3CC[C@]2(C)[C@@]1(OC(C)=O)C(C)=O do in these assays?
MARV entry inh: 13µM!; Lassa entry: inconclusive

What do the screens show for `COc1ccc(OC)c(-c2cc(Cl)c3c(c2)CC(CNC(=O)c2cnn4cccnc24)O3)c1` (stereo unspecified)?
MARV entry inh: inactive; Lassa entry: inactive

Results for COc1cc(/C=C/C(=O)O)cc(OC)c1OC ?
MARV entry inh: inactive; Lassa entry: inactive

Results for Oc1ccc2c3c1O[C@H]1c4[nH]c5ccccc5c4C[C@@]4(O)C(C2)N(CC2CC2)CCC314 (stereo partly specified) ?
MARV entry inh: 13µM; Lassa entry: inconclusive

What do the screens show for `COC(=O)c1ccc(C(=O)NCC2Cc3cccc(-c4ccc(C(=O)OC)cn4)c3O2)cc1` (stereo unspecified)?
MARV entry inh: inactive; Lassa entry: inactive

What do the screens show for `OCCOCCN1CCN(Cc2cccc(Oc3ccccc3)c2)CC1`?
MARV entry inh: inactive; Lassa entry: inactive

How did COc1cccc(CO[C@H]2C=C[C@@H](c3ccccc3)O[C@H]2COC(C)=O)c1 do in these assays?
MARV entry inh: inactive[8.59 µM]; Lassa entry: inactive[8.59 µM]

What do the screens show for `COCc1ccc(CN2CCOc3c(O)cc(-c4cc(C)c5ccc(F)cc5n4)cc3C2)o1`?
MARV entry inh: inactive; Lassa entry: inconclusive

How did CC(=O)Nc1c2sscc-2n(C)c1=O do in these assays?
MARV entry inh: 11µM; Lassa entry: 10µM

How did Cc1c(-c2ccc(Cl)cc2)noc1C1CCN(CCc2ccccc2)CC1 do in these assays?
MARV entry inh: inconclusive; Lassa entry: inactive

How did COc1cc2ncnc(Nc3cccc(Cl)c3)c2cc1OC do in these assays?
MARV entry inh: 14µM!; Lassa entry: 16µM!

How did O=P1(O)Oc2c(c(-c3ccccc3)cc3ccc4ccccc4c23)-c2c(-c3ccccc3)cc3ccc4ccccc4c3c2O1 do in these assays?
MARV entry inh: inactive; Lassa entry: inactive

Results for COc1ccc(CCN(C)Cc2cc(-c3cncnc3)ccc2O)cc1OC ?
MARV entry inh: inactive; Lassa entry: inactive

Results for COCCN1C(=O)NC(CCc2ccccc2)C(C(=O)OC)=C1C (stereo unspecified) ?
MARV entry inh: inactive[8.59 µM]; Lassa entry: inactive[8.59 µM]

What do the screens show for `Nc1nc2c(c(=O)[nH]1)N=C(CNc1ccc(C(=O)NC(CCC(=O)O)C(=O)O)cc1)CN2` (stereo unspecified)?
MARV entry inh: inactive; Lassa entry: inactive

How did COc1ccc(OC)c(CN2CCCC(c3nc(-c4ccncc4)ncc3-c3ccccc3C)C2)c1 (stereo unspecified) do in these assays?
MARV entry inh: inactive; Lassa entry: inactive

What do the screens show for `COc1ccc2[nH]c(C(=O)c3ccccc3)cc2c1`?
MARV entry inh: 3.2µM; Lassa entry: inactive

How did CN(CCO)C(=O)c1cn(C2CCN(Cc3cccc(C(F)(F)F)c3)CC2)nn1 do in these assays?
MARV entry inh: inactive; Lassa entry: inactive

What do the screens show for `O=C(O)C=Cc1ccc(Cn2ccnc2)cc1`?
MARV entry inh: inactive; Lassa entry: inactive

What do the screens show for `CCc1ccc(S(=O)(=O)O)cc1`?
MARV entry inh: inactive; Lassa entry: inactive

Results for C[C@@H](c1ccccc1)N1C(=O)[C@@H]2[C@H]3[C@H](O)[C@H](O)CC(=NOC[C@@H](O)COCc4ccco4)[C@H]3CC[C@H]2C1=O ?
MARV entry inh: inactive[8.59 µM]; Lassa entry: inactive[8.59 µM]

Results for COc1cc(=O)n2c(c1C(=O)NCc1ccco1)CCN(C(=O)c1ccccc1-c1ncc[nH]1)CC2 ?
MARV entry inh: inactive; Lassa entry: inactive

How did CCC1CN(Cc2cn[nH]c2-c2ccc(F)cc2)Cc2cc(OC)ccc2O1 (stereo unspecified) do in these assays?
MARV entry inh: inconclusive; Lassa entry: inactive

Results for COC(=O)[C@@H](NC(=O)C1CCCN(c2nc(C)c3ccc(C)cc3n2)C1)C(C)C (stereo partly specified) ?
MARV entry inh: inconclusive; Lassa entry: inactive

How did O=C(N/N=C/c1ccccc1O)c1ccncc1 do in these assays?
MARV entry inh: inactive; Lassa entry: 10µM

How did COc1ccc(-c2[nH]ncc2CN2CCOc3c(cc(-c4cccc(OC)n4)cc3OC)C2)cc1 do in these assays?
MARV entry inh: inactive; Lassa entry: inactive

What do the screens show for `COc1ccc2cc(CCC(C)=O)ccc2c1`?
MARV entry inh: inactive; Lassa entry: inactive

Results for C=CCN1C[C@H](COC(=O)c2cccc(C)c2)Oc2cccc(F)c2S1(=O)=O ?
MARV entry inh: inactive; Lassa entry: inactive

Results for CC(=O)Oc1c(-c2ccccc2)oc2c(CC=C(C)C)c3c(c(OC(C)=O)c2c1=O)C=CC(C)(C)O3 ?
MARV entry inh: inactive; Lassa entry: inactive

How did CC(=O)c1ccc(F)c(-c2cc(C)cc3c2OC(CNC(=O)C[C@@H]2C[C@@H](C)NC(=S)N2)C3)c1 (stereo partly specified) do in these assays?
MARV entry inh: inconclusive; Lassa entry: inactive

What do the screens show for `NC(=S)NCCC[C@H](N)C(=O)O`?
MARV entry inh: inactive; Lassa entry: inactive

What do the screens show for `O=C(Cc1c[nH]c2ccccc12)N1CCC(n2c(C3CCCO3)nc3cc(C(F)(F)F)ccc32)CC1` (stereo unspecified)?
MARV entry inh: inactive; Lassa entry: inactive

How did COc1ccc(C[C@@H]2NC[C@H](O)[C@@H]2OC(C)=O)cc1 do in these assays?
MARV entry inh: inconclusive; Lassa entry: 0.011µM

Results for C=CCOC(=O)NC(CC(=Nc1ccc(OC)cc1)C(=O)OC)c1ccccc1 (stereo unspecified) ?
MARV entry inh: inactive; Lassa entry: inactive

How did COc1ccc2c(c1)O[C@H](c1ccc3c(c1)OCO3)[C@@H](OC(=O)NCc1ccco1)C2=O do in these assays?
MARV entry inh: inactive; Lassa entry: inactive

How did CCCCNC(=O)NS(=O)(=O)c1ccc(C(=O)O)cc1 do in these assays?
MARV entry inh: inactive; Lassa entry: inactive

Results for Cc1ccccc1-c1nc(NC2CCNCC2)c2ccccc2n1 ?
MARV entry inh: 8.9µM; Lassa entry: inactive

How did CC(C)Cc1nc2cc(NS(=O)(=O)N(C)C)cc(C(=O)N3CCc4ccccc4C3)c2n1C do in these assays?
MARV entry inh: inactive; Lassa entry: inactive

How did c1ccc(CCNc2nc(-c3ccccc3)cs2)cc1 do in these assays?
MARV entry inh: inconclusive; Lassa entry: 16µM

Results for CN1CCCCC1Cn1cc(C(=O)c2cc([N+](=O)[O-])ccc2I)c2ccccc21 (stereo unspecified) ?
MARV entry inh: 10µM; Lassa entry: inconclusive

How did COC(=O)C1=C(C)N(Cc2ccccc2)C(=O)NC1c1cccc(C(F)(F)F)c1 (stereo unspecified) do in these assays?
MARV entry inh: inactive[8.59 µM]; Lassa entry: inactive[8.59 µM]

What do the screens show for `Cc1cc2c(nc1C)CCCN2CC(O)CN1CCCc2nc(-c3ccc(Br)cc3)ccc21` (stereo unspecified)?
MARV entry inh: inconclusive; Lassa entry: inactive[8.59 µM]

Compound activity deposited in PubChem BioAssay by National Center for Advancing Translational Sciences (NCATS).
